Screening results as filed in PubChem BioAssay.
Vaccinia Venus – vaccinia inhibition (Venus reporter). 330,000 compounds, 0.46% hits. Vaccinia virus Venus reporter expression, fluorescence. Potency, µM (top dose mostly 36.5 µM), usual class: inhibitors; calls by dose curve; tested in A549 cells; further: nearly all actives have a fitted effect of over 30% in size
AmpC no deterg – blocks E. coli AmpC beta-lactamase in detergent-free assay. AmpC nitrocefin hydrolysis, absorbance 480 nm, 0.0001% Triton. Potency, µM (highest dose often 57.1 µM), hits mostly inhibitors. 330,000 compounds, 0.52% hits. AID 485341; further: nearly all actives have a fitted effect of over 20% in size
Target sequence (P00811 whole entry, looked up): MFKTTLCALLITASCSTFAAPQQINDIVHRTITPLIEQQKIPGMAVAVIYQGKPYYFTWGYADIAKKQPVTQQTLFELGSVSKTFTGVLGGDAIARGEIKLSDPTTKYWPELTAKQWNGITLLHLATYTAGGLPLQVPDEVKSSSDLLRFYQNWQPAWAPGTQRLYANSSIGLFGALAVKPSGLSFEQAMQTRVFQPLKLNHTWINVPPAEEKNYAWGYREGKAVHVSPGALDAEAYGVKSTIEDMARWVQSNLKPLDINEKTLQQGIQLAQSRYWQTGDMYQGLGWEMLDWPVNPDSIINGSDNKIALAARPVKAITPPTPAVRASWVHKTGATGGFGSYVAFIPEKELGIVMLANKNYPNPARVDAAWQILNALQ
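AmpC (5.3 nM in the dispensed reagent) in 20 mM phosphate pH 7.0 with 0.01% (detergent screen) or 0.0001% Triton X-100 was preincubated with compounds for 15 min at room temperature. Nitrocefin was then added from an 800 uM solution, and hydrolysis was followed at 480 nm.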
AmpC inh detg – inhibitors of E. coli AmpC beta-lactamase with detergent. P00811. AmpC hydrolysis of nitrocefin, absorbance 480 nm, 0.01% Triton. AID 485294. Potency, µM (top dose mostly 114 µM), hits mostly inhibitors. 370,000 compounds, 0.041% hits; further: nearly all actives have a fitted effect of over 25% in size
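AmpC (5.3 nM in the dispensed reagent) in 20 mM phosphate pH 7.0 with 0.01% (detergent screen) or 0.0001% Triton X-100 was preincubated with compounds for 15 min at room temperature. Nitrocefin was then added from an 800 uM solution, and hydrolysis was followed at 480 nm.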
SARS PLP yeast – blocks SARS-CoV papain-like protease in a yeast assay; Potency, µM (doses to about 32.9 µM), hits mostly activators; 330,000 compounds, 0.19% hits; S. cerevisiae expressing SARS-CoV PLpro, growth rescue; calls by dose curve; further: nearly all actives have a fitted effect of over 55% in size
AMA1 RON2 block – AMA1-RON2 (P. falciparum) interaction inhibition; AlphaScreen AMA1-biotinylated RON2 peptide binding; Potency, µM (series often up to 58.2 µM), actives largely listed as inhibitors; 360,000 compounds, 0.2% hits; further: nearly all actives have a fitted effect of over 45% in size
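AMA1 (3D7) with his tag at 25 nM final met compounds first, then biotinylated RON2 peptide at 25 nM; detection used donor plus acceptor beads, 10 µg/mL apiece, read by AlphaScreen after 30 min at room temperature.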
Vaccinia mCherry – inhibitors of vaccinia virus infection (mCherry reporter signal); Vaccinia virus mCherry reporter infection, fluorescence; Potency, µM (titrated, usually from 36.5 µM), most hits filed as inhibitors; 310,000 compounds, 0.63% hits; AID 720579; calls by dose curve; tested in A549 cells; further: nearly all actives have a fitted effect of over 35% in size
A number is an active result; . = inactive; ? = inconclusive; / = not tested or not shown. In the library only some 1.4% were active in any assay of this set; here they are far more common. Unless noted, the call rests on the fitted dose curve; in most records, active means well fitted curve in the direction sought with a large enough effect; inconclusive means small, poorly fitted or top-dose-only effect, or another doubt; inactive means no such curve, though single readings can be large; an effect the other way counts as inactive or inconclusive.

SMILES | Vaccinia Venus | AmpC no deterg | AmpC inh detg | SARS PLP yeast | AMA1 RON2 block | Vaccinia mCherry
CN(C)/C=N/c1nc2c(ncn2C2CC(O)C(CO)O2)c(=O)[nH]1 (stereo not drawn) | . | / | / | / | / | .
C=CCCC[C@@H]1OC(=O)CNC(=O)C([C@@H](C)CC)NC(=O)[C@@H]2CCCN2C(=O)C([C@@H](C)CC)OC(=O)[C@H](Cc2ccccc2)N(C)C(=O)[C@H](C(C)C)NC(=O)C1(C)C (stereo partly drawn) | ? | / | / | / | . | ?
COc1cc(-c2ccc3oc(-c4ccsc4)cc3c2)cc(OC)c1OC | 14µM | / | / | / | . | ?
CCCCOc1ccc(C(O)C(CN2CCCCC2)c2ccccc2)cc1 (stereo not drawn) | . | . | . | . | . | .
CCCN1C(=O)c2ccccc2NC1c1ccc(OC)c(COc2ccc([N+](=O)[O-])c(C)c2)c1 (stereo not drawn) | . | / | / | / | / | .
COc1ccc(F)cc1S(=O)(=O)N1CCC(C(N)=O)CC1 | 13µM | . | ? | . | . | ?
O=C(OCn1ncc(Br)c(Br)c1=O)c1ccccc1Cl | ? | . | . | . | . | ?
CCN(CC)c1ccc(NC(=O)Nc2ccc(C(C)=O)cc2)cc1 | . | 0.28µM | . | . | . | .
Cc1ccc(S(=O)(=O)N2CC=C(c3c(C)n(C)c4ccccc34)CC2)cc1 | . | . | . | . | . | .
CC(C)c1ccc2c(c1)C(N1CCNCC1)Cc1ccc(F)cc1S2 (stereo not drawn) | ? | / | / | / | . | 11µM
CCc1cccc(Nc2cc(C)nc3nc(C)nn23)c1 | / | . | ? | . | . | /
CCc1ccc(NC(=O)CN(c2ccc(C)cc2)S(=O)(=O)c2cccs2)cc1 | . | / | . | / | / | .
CCCCN(CCCN)c1ccc(Br)cn1 | . | / | / | / | / | .
Cc1sc2ncnc(N3CCC(C(=O)N(C)CC(=O)Nc4cccc(F)c4)CC3)c2c1C | ? | / | / | / | . | ?
CC(C)C[C@H]1CNC(=S)N1CC1CCCN1C[C@H](CC(C)C)N1C[C@H](Cc2ccc(O)cc2)N(CC2CCCCCC2)C1=S (stereo partly drawn) | 28µM | / | / | / | . | ?
COc1ccc(-c2ccc(C(=O)NCc3ccccc3)c3occc23)c(C)c1 | . | / | / | / | . | .
Cc1ccc(NC(=O)C2CCN(c3ncnc4sc(C)c(C)c34)CC2)cc1S(=O)(=O)N(C)C | . | 28µM | ? | . | . | .
Cc1c(C(=O)N2CCN(C)CC2)sc2ncnc(NCC3(c4ccccc4)CCOCC3)c12 | . | / | / | / | / | .
O=C(N/N=C/c1ccccn1)c1ccc(Cl)cc1 | . | . | ? | . | . | 3.2µM
COc1ccc(/C=N/Nc2snc(SC)c2C#N)cc1OC | . | . | . | . | . | /
COc1ccccc1Nc1nn2c(=O)c3ccc(C(=O)NCc4cccnc4)cc3nc2s1 | / | . | . | . | / | /
CC[C@]12c3[nH]c4cc(-c5ccco5)ccc4c3CCN1C(=O)[C@@H](CC(=O)NCC13CC4CC(CC(C4)C1)C3)C[C@@H]2C(=O)N1CCN(C(=O)C2CC2)CC1 | ? | . | / | . | . | ?
COc1ccccc1C(CCNCc1ccc(N(C)C)cc1)c1ccc(OC(C)C)cc1 (stereo not drawn) | / | . | . | . | 8.9µM | /
Cc1ccc(OC(=O)CN2C(=O)c3ccccc3C2=O)cc1C | . | . | . | . | . | .
CCc1nc(N)nc(N)c1-c1ccc(Cl)c([N+](=O)[O-])c1 | 0.28µM | / | / | / | . | .
SMILES | Vaccinia Venus | AmpC no deterg | AmpC inh detg | SARS PLP yeast | AMA1 RON2 block | Vaccinia mCherry
Cc1nc2ccccc2n1/N=C/c1ccc([N+](=O)[O-])o1 | 11.2µM | / | / | / | . | 7.94µM
C=CC[C@H](CC(=O)N(CCO)Cc1ccccc1)C(=O)N[C@H](COC(=O)[C@@H](CC=C)CC(=O)OC(C)(C)C)Cc1ccccc1 | ? | . | / | . | . | .
CC[C@]12c3[nH]c4ccc(Cl)cc4c3CCN1C(=O)[C@@H](CC(=O)NCC13CC4CC(CC(C4)C1)C3)C[C@@H]2C(=O)N1CCN(C(=O)c2ccco2)CC1 | 14µM | . | / | . | . | 11µM
Cc1cnc(SCc2ccccn2)nc1C1CCCN(C(=O)c2cccc(-c3cccc(F)c3)c2)C1 (stereo not drawn) | ? | / | / | / | / | 10µM
COc1ccc(/C=N\NC(=O)CNC(=O)C(c2ccccc2)c2ccccc2)cc1[N+](=O)[O-] | . | 4µM | . | . | . | .
Cc1csc(Sc2ccc(S(=O)(=O)N3CCCC3)cn2)n1 | ? | . | . | . | . | 8.9µM
O=C(NCC1CCCO1)C1CCN(C(=O)c2ccc(Br)cc2)CC1 (stereo not drawn) | . | 4µM | . | . | . | .
CC(CNC(=O)c1ccc(Cn2c(=O)c3cccn3c3cccnc32)cc1)c1ccccc1 (stereo not drawn) | . | / | . | / | / | .
Cc1ccc(NC2=C(Cl)C(=O)OC2OC(=O)c2ccccc2)c(C)c1 (stereo not drawn) | . | ? | ? | . | . | .
c1ccc(-c2nnc(-c3ccccn3)nc2NC2CCCCC2)cc1 | ? | . | . | . | . | 3.5µM
Cc1cc(Cl)ccc1OCC(=O)N1CCOc2ccc(CN3C[C@@H](C)O[C@@H](C)C3)cc2C1 | . | / | / | / | / | .
CC(C)NC(=S)NC(=O)c1ccc(Cl)cc1Cl | . | . | . | 7.94µM | . | .
Nc1cc(-c2ccccc2)nn1S(=O)(=O)c1ccc(F)cc1 | ? | . | ? | . | . | 10µM
COc1ccc(N2CCN(c3oc(Cc4ccccc4)nc3C#N)CC2)cc1 | / | . | . | . | 17µM | /
CCC[C@H]1NC(=O)[C@H](C)N(C)C(=O)C(C)(C)C(=O)C(C)NC(=O)[C@H](Cc2ccc(OC)cc2)N(C)C(=O)[C@H](C(C)C)N(C)C(=O)CNC(=O)[C@H](CC(C)C)N(C)C(=O)CNC(=O)[C@H]([C@@H](C)CC)OC(=O)[C@H]1C (stereo partly drawn) | 0.316µM | . | / | . | . | ?
O=C(O)c1ccnc2c(O)cccc12 | / | . | . | . | / | /
CC(C)(C)c1ccc(/C=C(\c2nc3ccccc3[nH]2)S(=O)(=O)c2ccccc2)cc1 | ? | / | / | / | . | 14µM
CCN(Cc1cccc(S(=O)(=O)O)c1)c1ccc(C(=C2C=CC(=[N+](CC)Cc3cccc(S(=O)(=O)O)c3)C=C2)c2ccccc2S(=O)(=O)[O-])cc1 | . | / | / | / | / | ?
